Test results published in PubChem BioAssay AID2783 (National Center for Advancing Translational Sciences (NCATS), 2010).
Records with an inconclusive call do not appear. Activity calls are given as the source filed them. The call rests on the fitted dose curve; in most records, active means well fitted inhibition curve with a large enough effect in the polarisation, with a control signal flat (not every such curve was filed as active); inconclusive means small, poorly fitted or top-dose-only effect, or effect the other way, or a change in a side signal; inactive means no such curve, though single readings can be large or run the other way; the % refers to the polarisation.

target: Menin (Homo sapiens) (UniProt O00255); assay: Confirmation of Inhibitors Targeting the Menin-MLL Interaction in MLL Related Leukemias: Competition With Fluorescein Labeled MLL-derived Peptide; settings: Fluorescence polarization, fluorescein-MLL peptide displacement from menin; series mostly up to 100 µM
Sequence (O00255 whole entry, looked up): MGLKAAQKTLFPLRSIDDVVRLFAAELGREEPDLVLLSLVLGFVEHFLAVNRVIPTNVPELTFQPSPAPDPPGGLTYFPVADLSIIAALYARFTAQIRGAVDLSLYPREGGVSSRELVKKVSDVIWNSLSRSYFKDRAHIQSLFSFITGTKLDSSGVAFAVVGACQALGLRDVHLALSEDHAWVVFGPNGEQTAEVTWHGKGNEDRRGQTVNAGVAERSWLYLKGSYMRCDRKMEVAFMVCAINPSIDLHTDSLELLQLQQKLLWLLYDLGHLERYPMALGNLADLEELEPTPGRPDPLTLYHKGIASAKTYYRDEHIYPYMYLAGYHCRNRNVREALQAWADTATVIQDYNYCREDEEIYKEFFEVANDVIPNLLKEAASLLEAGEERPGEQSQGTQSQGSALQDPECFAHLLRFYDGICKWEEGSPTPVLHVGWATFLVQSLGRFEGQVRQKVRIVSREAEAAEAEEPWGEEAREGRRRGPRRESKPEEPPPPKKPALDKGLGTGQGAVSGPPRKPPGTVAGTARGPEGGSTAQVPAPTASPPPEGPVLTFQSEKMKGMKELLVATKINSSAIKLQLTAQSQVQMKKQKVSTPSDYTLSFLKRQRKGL

outcome, inactive:
O=C(Cn1c(=O)c2c3c(sc2n(Cc2ccccc2)c1=O)CCCC3)NCCO
O=C(C1=C(O)C(=O)N(CCN2CCOCC2)C1c1cccc(Br)c1)c1cccs1 (stereo not drawn)
CC(=O)Nc1ccc(-c2cc3ccccc3o2)cc1
COC(=O)c1ccccc1NC1=C/C(=N\S(=O)(=O)c2ccc(C(=O)O)cc2)c2ccccc2C1=O
Cc1ccc(NC(=O)CN2C(=O)S/C(=C\c3ccc(C(=O)O)cc3)C2=O)cc1
COc1ccc(Cn2nnnc2C(c2ccccc2)N2CCN(C3CCCC3)CC2)cc1 (stereo not drawn)
CCOC(=O)N1CCN(CCC(=O)c2ccc(Br)cc2)CC1
CN(C)/C=C(/C(=O)c1ccc(Cl)cc1)S(=O)(=O)c1ccc(Cl)cc1
CCCN(CCC)CCCNC(=O)c1cc2c(=O)[nH]c3ccccc3c2s1
CN(C)CCCOc1ccc2c(c1)Sc1ccccc1CC2=O
O=S(=O)(c1ccc(-c2csc(Nc3ccc(Br)cc3)n2)cc1)N1CCCC1
CCN(CCn1cccn1)Cc1ccccc1OCC(O)CN1CCc2ccccc2C1 (stereo not drawn)
CCC(=O)NC(=S)Nc1ccc(NC(=S)NC(=O)c2ccc(C)cc2)cc1
CCOC(=O)C1CCN(CC(O)COCc2ccccc2)CC1 (stereo not drawn)
COc1cc(/C=C2/C(=O)N(c3ccc(Br)cc3)N=C2C)cc(OC)c1OC
COc1ccccc1N(CC1CO1)S(=O)(=O)c1ccccc1 (stereo not drawn)
COc1ccccc1NS(=O)(=O)c1cc(NC(=O)Nc2ccccc2)ccc1N1CCCCC1
COC(=O)COc1ccc(C(C2C(=O)CC(C)(C)CC2=O)C2C(=O)CC(C)(C)CC2=O)cc1
CCCCC(=O)NC(=S)Nc1nnn(CCC)n1
COc1ccccc1NS(=O)(=O)c1cc(NC(=O)Nc2ccc(Cl)cc2Cl)ccc1N1CCCCC1
Cc1ccc(F)c(C2C3C=CCC(C)C3C(=O)N2Cc2ccccc2)c1 (stereo not drawn)
CCCn1c(C2CCCN2c2nc(C)cs2)nc2cc(Cl)c(Cl)cc21 (stereo not drawn)
COCCn1c(C)c(C)c2c(NCCc3ccccc3)ncnc21
COC1=C(Nc2ccccc2)C(=O)c2ccccc2C1=O
Cc1c(C(=O)OCC(=O)Nc2ccc(S(N)(=O)=O)cc2)oc2c1ccc1ccccc12
Cc1ccc(NC(=O)C(C)N2C(=O)c3ccccc3C2=O)c(C)c1 (stereo not drawn)
Cc1ccc(C2=NN(C(=O)c3ccccc3F)C(c3ccccc3F)C2)cc1 (stereo not drawn)
COC(=O)C1[C@H]2SC(C)(C)C(C(=O)OC)N2C(=O)N1Cc1nc2ccccc2s1 (stereo partly drawn)
Cc1ccc(C)n1-c1ccc(N(C)C)cc1
CCC(=O)NC(=S)Nc1ccc(-c2nc3ccc(C)cc3s2)cc1
CC(=O)N1c2ccccc2C2(O)N=C(C)SC12 (stereo not drawn)
Cc1ccc(C(=O)Sc2cccccc2=O)cc1
COc1ccc(C2Nc3ccc4ccccc4c3-c3c2c(=O)oc2ccccc32)cc1 (stereo not drawn)
